In PubChem BioAssay AID1745849 (National Center for Advancing Translational Sciences (NCATS), 2022):
The campaign covered roughly 2,100 compounds. About 320 (15%) were called active. Not shown: some 52% with an inconclusive outcome. The list shows a part of the results. A number with no mark means an inactive call. Calls come from the whole dose curve; as a rule, active = well fitted cell-killing curve with a large enough effect; inconclusive = small, poorly fitted or top-dose-only effect, or effect the other way; inactive = flat fitted curve, though single readings scatter.

Test: Viability Counterscreen for CMV-Luciferase Assay of Inhibitors of ATXN expression; note: nearly all actives have a fitted effect of over 55% in size
Conditions: HEK-293 CMV-luciferase cells viability, protease fluorescence, 24 h; activity change, negative = cytotoxicity: at the top concentration
In short: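 Fluorescence from cleaved Gly-Phe-AFC (25 uM final, 30 min, ex 405/em 540 nm) reported viability, and the luciferase signal of the same CMV-reporter HEK-293 wells was read 5 min after SteadyGlo addition. Dosing lasted 24 hr.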
% is set by controls: 0 for no effect and ±100 for the full control effect; potency is the fitted concentration of half-maximal effect.

Compound | activity change, negative = cytotoxicity | Potency
Oc1ccc(Cl)cc1Sc1cc(Cl)ccc1O |  | 20 µM (active)
O=[N+]([O-])c1c(Nc2ccccn2)cc(Cl)c2nonc12 |  | 11.2 µM (active)
c1nc(CCO[C@H]2CCCCO2)cc2cc3c(cc12)OCO3 | -23.6% | 
CCCCNCCCOc1cccc(Cl)c1Cl | -25.7% [at 57.5 µM] | 
O=C(Nc1cccc(Br)c1)Oc1cccc2cccnc12 | -12.5% [at 57.5 µM] | 
CCCCn1c(/C=N/Nc2nc3ccccc3[nH]2)nc2ccccc21 | -17.7% | 
COc1ccc(NC2=NCC(Cc3ccc(Br)cc3)S2)cc1 (stereo unspecified) | -18.7% | 
COc1ccc(-c2nc(CN3CCN(c4ncnc5ccccc45)CC3)c(C)o2)c(OC)c1 | -25.7% | 
COc1ccccc1NC(=S)NC(=O)c1ccc(Cn2cc(Br)cn2)cc1 | 3.03% [at 57.5 µM] | 
CC(C)N(Cc1ccccc1)C(=O)/C=C/c1ccccc1[N+](=O)[O-] | -9.06% [at 57.5 µM] | 
CCN(CC)CCCNc1nc2ccccc2c2nc(-c3ccncc3)nn12 |  | 15.8 µM (active)
O=C(Oc1c(CN2CCOCC2)cc(Cl)c2cccnc12)c1ccccc1F | 18.9% [at 57.5 µM] | 
O=C(NCc1cc(C(F)(F)F)ccc1Cl)c1cccc2c1C(=O)c1ccc(N3CCOCC3)cc1S2(=O)=O | -8.41% | 
COc1cc2nc(CN(C)Cc3ccc(SC)cc3)[nH]c(=O)c2cc1OC | -19% [at 57.5 µM] | 
COc1cc([N+](=O)[O-])cc(/C=N/NC(=O)c2ccc(NC(=O)c3ccc(C)cc3)cc2)c1O |  | 1.41 µM (active)
O=C(N/N=C\c1cc(Br)ccc1O)c1ccc(S(=O)(=O)N2CCCCC2)cc1 | 9.4% | 
CCc1nc2ccccc2c(C(=O)OCC(=O)Nc2ccc(NC(C)=O)cc2)c1C | 3.49% | 
COc1ccc(O)c(/C=N/NC(=O)c2ccc(OCc3cccc(Br)c3)cc2)c1 | -22.1% | 
Cc1ccc(/C=C2\SC(=S)N(CCCC(=O)Nc3ccc(O)cc3)C2=O)cc1 | -5.85% | 
CCOC(=O)c1c(-n2cccc2)sc2c1CCCC2=O | 9.15% [at 57.5 µM] | 
Cc1cc(C)c2nc(NNC(=O)c3cc(-c4cccs4)nc4ccccc34)sc2c1 | -23.3% | 
Cc1ccccc1N=Nc1ccc(O)c2ncccc12 |  | 7.94 µM (active)
NNC(=O)c1sc2cc(C(F)(F)F)cnc2c1-c1cccs1 | -26.2% [at 57.5 µM] | 
COc1ccc(N2CCN(c3cc(C)nc4ccc(OC)cc34)CC2)cc1 | -27.2% | 
Cc1ccc(Cc2cnc(N3C(=N)SC(C)C3=O)s2)cc1 (stereo unspecified) | -1.76% | 
O=C(O)CSc1cc(NS(=O)(=O)c2ccc(Cl)cc2)c2ccccc2c1O | -8.84% [at 57.5 µM] | 

Compound | activity change, negative = cytotoxicity | Potency
COc1ccc(O)c(/C=N/NC(=O)CCC(=O)Nc2cccc(C)c2)c1 | 16.1% [at 57.5 µM] | 
CC(C)COc1cccc(C(=O)N(CC(=O)Nc2ccccc2C(F)(F)F)Cc2ccco2)c1 | -29% | 
C=CCn1cnc2c(c1=O)c1nc3ccccc3nc1n2/N=C/c1cc(OC)c(OC)c(OC)c1 |  | 11.2 µM (active)
O=C(Nc1cccc(Br)c1)c1ccc(Cl)c(S(=O)(=O)N2CCOCC2)c1 | -10.5% | 
CCCCCn1c(=O)c2ccccc2n2c(CCl)nnc12 |  | 14.1 µM (active)
COc1ccc2c(c1)CC(N1CCN(C)CC1)c1cc(OC)ccc1S2 (stereo unspecified) |  | 28.2 µM (active)
CC(O)(c1ccccc1)c1nc(-c2ccncc2)cs1 (stereo unspecified) | 19.3% | 
N#CCc1nc2ccccc2c(=O)[nH]1 | 4.06% [at 57.5 µM] | 
CSc1sc(C(=O)NN)c2c1C1(CCC2)SCCS1 | 5.91% [at 57.5 µM] | 
CCCc1nc(NC2CCCCC2)c(C#N)c2c1COC(C)(C)C2 | 16.2% | 
CCCC(=O)NC(c1ccc(OC)cc1)c1c(O)ccc2ccccc12 (stereo unspecified) |  | 10 µM (active)
COc1ccc2nc(C)cc(SCC(=O)N/N=C/c3ccc(O)cc3O)c2c1 |  | 7.94 µM (active)
Cn1c(SCC(=O)Nc2cc(Cl)cc(Cl)c2)nnc1-c1ccc2nonc2c1 | -20.1% | 
CCOC(=O)/C=C/C(=O)Nc1ccc(Oc2ccccc2)cc1 | -13.1% | 
CCCC(=O)NC(c1ccco1)c1cc(Cl)c2cccnc2c1O (stereo unspecified) | 9.21% [at 57.5 µM] | 
COc1ccccc1C(CCNCc1ccccc1)c1ccc(OC(C)C)cc1 (stereo unspecified) | -13.2% | 
CCOc1ccc(/C=N/NC(=O)C(O)c2ccccc2)c(O)c1 (stereo unspecified) | -21.2% | 
COc1ccc(NC(=O)c2cc(-c3cc(Cl)ccc3OC)n[nH]2)cc1OC |  | 0.398 µM (active)
C/C(=N\NC(=O)c1cc(C2CC2)nc2ccccc12)c1ccc(O)cc1O | 8.57% [at 57.5 µM] | 
Cc1cc(C)c2nc(NNC(=O)c3ccc(S(=O)(=O)N4CC(C)CC(C)C4)cc3)sc2c1 (stereo unspecified) | -17.8% [at 57.5 µM] | 
CCCN(CCC)S(=O)(=O)c1ccc(C(=O)Nc2nnc(-c3cc(OC)cc(OC)c3)o2)cc1 |  | 7.08 µM (active)
CN(Cc1ccccc1)C(=O)c1ccc(Nc2nc(C(N)Cc3ccccc3)cs2)nc1 (stereo unspecified) |  | 10 µM (active)
COC(=O)c1ccc(N2CCOCC2)c(NC(=O)Nc2cccc(OC)c2)c1 | 7.26% | 
CCCC(=O)OC/C(O)=C(\C#N)c1nc2ccccc2[nH]1 | -7.86% | 
O=C(CSc1nnnn1-c1ccccc1)Nc1nsc(-c2ccccc2)n1 | 6.34% [at 57.5 µM] | 
